From PubChem
RORgamma inh – ROR gamma (mouse) transcription inhibition; P51450; Drosophila S2 Gal4-RORgamma UAS-luciferase reporter, 20 h; Potency, µM (series often up to 53.6 µM), for inactives: top-dose activity change, negative = inhibition, actives largely listed as inhibitors; actives 5.4% (n = 310,000); AID 2551; further: potency means the concentration at half of the fitted maximal effect; nearly all actives have a fitted effect of over 60% in size
Target sequence (P51450 whole entry, looked up, the tested form may be a part): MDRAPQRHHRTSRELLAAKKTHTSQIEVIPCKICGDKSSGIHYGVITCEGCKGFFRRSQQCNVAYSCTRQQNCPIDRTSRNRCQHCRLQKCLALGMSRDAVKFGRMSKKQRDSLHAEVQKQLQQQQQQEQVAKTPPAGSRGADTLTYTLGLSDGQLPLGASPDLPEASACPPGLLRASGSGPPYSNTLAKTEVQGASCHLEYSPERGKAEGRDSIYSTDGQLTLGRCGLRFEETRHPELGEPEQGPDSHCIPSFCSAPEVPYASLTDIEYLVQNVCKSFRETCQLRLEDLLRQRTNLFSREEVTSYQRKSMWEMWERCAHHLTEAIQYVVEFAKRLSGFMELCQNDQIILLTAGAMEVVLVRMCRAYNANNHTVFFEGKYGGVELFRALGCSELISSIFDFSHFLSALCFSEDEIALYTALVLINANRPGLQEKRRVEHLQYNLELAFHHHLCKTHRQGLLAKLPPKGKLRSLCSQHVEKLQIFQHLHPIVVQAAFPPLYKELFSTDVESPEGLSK
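Drosophila S2 cells stably expressing Gal4-DBD/mouse RORγ fusion under metallothionein promoter plus UAS-luciferase; compound 1 h, then 700 uM CuSO4 induction for 20 h at ambient temperature; inhibition read as reduced luminescence.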
TDP1 cell CPT – DT40-hTDP1 cell growth loss with CPT; chicken DT40 Tdp1-/-;hTDP1 cells + 20 nM CPT, ATP luminescence, 48 h; Potency, µM (highest dose often 46.2 µM), inactives show at the top dose activity change, negative = growth inhibition, actives largely listed as inhibitors; actives 12% (n = 420,000); further: potency means the concentration at half of the fitted maximal effect; nearly all actives have a fitted effect of over 55% in size
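Cell growth measured by CellTiter-Glo luminescence after a minimum 48 h, 37 C compound exposure with 20 nM CPT in Tdp1-knockout DT40 cells stably expressing hTDP1, seeded 400/well; qHTS titration format.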
TDP1 cell noCPT – qHTS for Inhibitors of human tyrosyl-DNA phosphodiesterase 1 (TDP1): qHTS in cells in absence of CPT | DT40 Tdp1-/- hTDP1 cells, no CPT, ATP luminescence, 48 h | Potency, µM (doses to about 46.2 µM), for inactives: at the highest dose activity change, negative = growth inhibition, hits mostly inhibitors | actives 15% (n = 420,000) | AID 686978, 2013; further: potency means the concentration at half of the fitted maximal effect; nearly all actives have a fitted effect of over 55% in size
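Camptothecin absent (DMSO only). Human TDP1-complemented DT40 knockout cells, 400 cells/well, 37 °C for minimum 48 hr; ATP measured via CellTiter-Glo, 30 min dark incubation, luminescence.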
LDHA block – blocks human lactate dehydrogenase A; purified LDHA, NADH/diaphorase-resazurin fluorescence; stronger effect = lower value; actives 0.15% (n = 480,000); activity change, % (values are at about 110 or 230 µM); in the data active means activity change below about -30%; inconclusive means mostly about -25% to -30%;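 further: plate controls were DMSO wells for no effect and wells without enzyme for full effect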
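Enzyme activity of human lactate dehydrogenase 5 (2 nM; 0.06 mM NADH, 0.2 mM pyruvate, 5 min, RT) is measured via a resazurin/diaphorase fluorescence readout of residual NADH.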
IL-1B inflam inh – blocks inflammasome-driven IL-1 beta release | THP-1 LPS/ATP IL-1B secretion, AlphaLISA, 16 h; stronger effect = lower value | activity change, % at 57.5 µM | actives 4.7% (n = 360,000) | AID 743279; in the data active means activity change below about -50%; inconclusive means mostly about -30% to -49%
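Secreted IL-1B measured by AlphaLISA bead assay after 16 h compound exposure of THP-1 cells; compounds (final up to 57.5 uM) added 1 h before LPS (250 ng/mL) and ATP (1.25 mM) stimulation; lower signal means less secretion.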
VP16 counter – inhibits Gal4-VP16 luciferase reporter, ROR gamma counter-screen | Drosophila S2 Gal4-VP16 UAS-luciferase, luminescence, 20 h | Potency, µM (top dose mostly 53.6 µM), inactives show at the highest dose activity, negative = inhibition, most hits filed as inhibitors | actives 3.5% (n = 310,000) | AID 2546;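 further: Gal4-VP16 expression switched on by copper sulfate through the metallothionein promoter; potency means the concentration at half of the fitted maximal effect; nearly all actives have a fitted effect of over 50% in size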
* = called active by the depositor; u = inconclusive; x = no result shown; ! = a repeat was not active; [ ] = dose if it differs, or a comment. Compounds with a hit are over-represented: about 18% of the library has one in this group of screens. Unless noted, the call rests on the fitted dose curve; in most records, active means well fitted curve in the direction sought with a large enough effect; inconclusive means small, poorly fitted or top-dose-only effect, or another doubt; inactive means no such curve, though single readings can be large; an effect the other way counts as inactive or inconclusive. Unless noted, on the % scale 0 is the no-effect control and ±100 the full control effect.

SMILES	RORgamma inh	TDP1 cell CPT	TDP1 cell noCPT	LDHA block	IL-1B inflam inh	VP16 counter
COc1ccc(CCNc2nc3ccccc3n3nnnc23)cc1OC	1%	-22%	-29%	-1	32	1%
O=C(/C=C/c1ccc(Br)cc1)c1ccco1	u	7.3µM*	16µM*	-11	-108*	11µM*
COc1cc([N+](=O)[O-])ccc1NC(=O)CCCOc1cccc(C)c1C	20µM*	-8%	-10%	2	-20	u
Cc1ccc(SCC(=O)Nc2ccc3oc(-c4cccc(C)c4)nc3c2)cc1	x	u	15µM*	-11	x	x
CC(C)c1ccc(C2C(c3ccccc3)=C(O)C(=O)N2Cc2ccccn2)cc1 (stereo unspecified)	x	x	x	0	x	x
Cc1cc2nc(-c3cccc(Cl)c3)c(CC3CCCCC3)n2c(C)c1Br	x	-27%	u	2	36	x
O=C(/C(Br)=C/Nc1ccc(Cl)cc1Cl)C(F)(F)F	x	x	x	1	x	x
COc1ccc(Cn2c(C(=O)O)c(CNC3CCCCCC3)c3ccc(OC)cc32)cc1	x	16µM*	u	2	x	x
O[C@@H]1CN(CC2CCCCC2)[C@@H](c2ccc(Cl)cc2)C[C@H]1n1cc(-c2ccc(F)cc2)nn1	x	u	u	0	1	x
CSc1ccccc1NC(=O)C(C)N(C)CC(=O)Nc1ccc(F)cc1 (stereo unspecified)	x	x	x	-2	x	x
Cc1cccc(OCC(=O)Nc2ccc3c4c(cccc24)CC3)c1C	-4%	12µM*	8.2µM*	0	33	-29%
c1ccc(CNc2c3ccccc3nc3ccccc23)cc1	-21%	13µM*	18µM*	-11	-100*	-13%
OCCNc1nc(Nc2ccccc2)nc(Nc2ccccc2)n1	5%	u	-23%	0	-12	-1%
COc1ccc(CCN(Cc2cccs2)S(=O)(=O)c2ccc(S(=O)(=O)N3CCCCCC3)cc2)cc1OC	-9%	u	9.2µM*	-2	6	-7%
NC(Cc1ccc(F)cc1)c1csc(Nc2cc(Oc3ccccc3)ncn2)n1 (stereo unspecified)	x	u	u	-10	-75*	x
O=C1CC(c2ccccc2O)Cc2c1cnn2-c1nc2ccccc2[nH]1 (stereo unspecified)	x	x	x	1	x	x
Cc1cc(C(=O)CN2C(=O)NC3(CCCc4sccc43)C2=O)c(C)n1-c1ccccc1 (stereo unspecified)	u	u	-25%	-7	u	-1%
Cc1ccc(C(=O)NC(C(=O)Nc2ccccc2)c2ccccc2)cc1 (stereo unspecified)	-3%	-5%	2%	-1	0	10%
COCCn1c(=O)c(-c2ccc(Cl)cc2)nc2cnc(N3CCNCC3)nc21	-27%	6.5µM*	12µM*	x	x	-16%
CCCN(CCC)S(=O)(=O)c1ccc(C(=O)Nc2nnc(COC)o2)cc1	0.56µM*	u	u	-1	22	2.2µM*
Cn1c(=O)c2c(nc(NCc3ccco3)n2CCc2ccccc2)n(C)c1=O	13µM*	7.3µM*	6.5µM*	0	-18	7.9µM*
O=C(NCCCNC(=O)C1CC1)C1CC1	x	x	x	-3	x	x
O=C(Nc1ccc2c(c1)OCO2)c1cc2c(s1)-c1ccccc1OC2	x	x	x	-1	x	x
Cc1ccc(-n2nnnc2SCC(=O)c2cc(C)n(-c3cc(C)on3)c2C)cc1	22%	12µM*	15µM*	-5	12	3%
CCCc1cc(=O)oc2cc(OCC(=O)NCCc3c[nH]c4ccc(OC)cc34)ccc12	u	16µM*	15µM*	-2	-19	-12%
SMILES	RORgamma inh	TDP1 cell CPT	TDP1 cell noCPT	LDHA block	IL-1B inflam inh	VP16 counter
CN(C)c1ccc(/C=C/c2ccnc3ccc(Cl)cc23)cc1	x	u	13µM*	2	x	x
O=C(CC1CC2CCC1C2)NCc1cccnc1 (stereo unspecified)	x	x	x	1	x	x
O=C(CC1C(=O)CCCC1=O)c1ccccc1	10µM*	13µM*	u	3	-204*	u
CC(C)C1Cc2c(sc3nc(SCC(=O)O)n(-c4ccccc4)c(=O)c23)CO1 (stereo unspecified)	x	x	x	9	x	x
Cc1cccc(Cn2c(NC3CCCCC3)nc3c2c(=O)[nH]c(=O)n3C)c1	x	x	x	-5	x	x
O=C(CCc1ncc(-c2ccccc2F)o1)Nc1cccc(C(=O)NC2CC2)c1	x	x	x	11	x	x
COc1ccc(Br)cc1-c1nc(CCl)cs1	12%	13µM*	15µM*	-2	-3	-4%
CCCN1CCC(NC(=O)COc2ccc(Cl)cc2C)CC1	x	x	x	-5	x	x
COc1ccccc1/C=C/C=N/NC(=O)c1cc(-c2ccc(C)o2)[nH]n1	13µM*	u	u	-1	-23	u
CS(=O)(=O)N(CC(=O)N/N=C/c1ccccc1C(=O)O)c1cccc(Cl)c1Cl	-8%	-14%	0%	-2	18	-3%
CC(=O)Nc1ccc(NC(=O)CC2C(=O)N(C3CCCCC3)c3nc4ccccc4n32)cc1 (stereo unspecified)	x	x	x	7	x	x
CC1CCN(CCCNC2CCCCCC2)CC1	x	x	x	-4	x	x
O=C(CSc1nnnn1-c1ccc(F)cc1)c1ccc(O)c(O)c1	0%	18µM*	u	10	37	-27%[10 µM]
CC(=O)Nc1ccc(C(=O)OCC(=O)N2CCOCC2)cc1	x	x	x	7	x	x
O=C(Nc1cc(-c2ccccc2)[nH]n1)c1ccccc1	-36%	-3%	u	-11	-54*	-21%
Cc1ccccc1NC(=O)c1ccc(-n2cncn2)nc1	18µM*	-12%	-17%	2	-5	-6%[0.365 µM]
CCCCCCCC(=O)NNC(=O)c1c(O)c2ccccc2[nH]c1=O	-7%	u	0%	-2	-4	-3%
Cc1cc(C(=O)Nc2ccccc2Cc2ccccc2)cs1	x	x	x	4	x	x
Cc1ccc(N)cc1O	-4%	7.7µM*!	6.9µM*!	19	55	14%
